Measured values: PMC4552634, “A New Set of Chemical Starting Points with Plasmodium falciparum Transmission-Blocking Potential for Antimalarial Drug Discovery” (PLoS ONE, 2015)
Screen size: about 13,000 compounds; about 3,200 (25%) showed an effect of 50% or more. The list shows a part of the results.

test system: P. falciparum stage V gametocytes; design: BacTiter-Glo ATP luminescence viability of purified stage V gametocytes in 384-well plates, per cent inhibition versus DMSO; conditions: 48 h, 5 µM; inhibitor

| SMILES | % Inhibition |
| --- | --- |
| COc1ccc2[nH]cc(C3CCN(Cc4ccc(NC(=O)c5ccc(-c6ccccc6)cc5)cc4)CC3)c2c1 [TCMDC-139069] | 7.748% |
| C(=Cc1nc2ccccc2s1)c1ccc2c(c1)OCCO2 [TCMDC-124539] | 68.35% |
| O=C(Nc1cccc(Cl)c1Cl)NC1CCN(Cc2cccc(O)c2)CC1 [TCMDC-136485] | -12.42% |
| Fc1cccc(C=NNc2ccnc3cc(Cl)ccc23)c1 [TCMDC-123966] | -20.4% |
| CC(C)CCCC(C)(C)NC[C@@H](O)[C@H](Cc1ccccc1)NC(=O)c1cccc(CCC2CC2)c1 [TCMDC-136602] | 71.1% |
| O=c1cc(-c2cccc(C(F)(F)F)c2)nc(Nc2ccc(Cl)c(Cl)c2)[nH]1 [TCMDC-132206] | 43.99% |
| CC(C)c1ccc(-c2nc3ncc(Cl)cc3[nH]2)cc1 [TCMDC-125093] | 64.2% |
| O=C(Nc1cccc(-c2ccc(-c3nc4ccc(C(F)(F)F)cc4[nH]3)cc2)c1)c1cccnc1 [TCMDC-136930] | 51.27% |
| Nc1nc(N)c2c(Oc3ccc(Cl)c(Cl)c3)cccc2n1 [TCMDC-137740] | -61.22% |
| CN(C)Cc1ccc2cc(NC(=O)c3ccc(-c4ccc(Cl)cc4)cc3)ccc2c1 [TCMDC-134694] | 77.36% |
| COc1cc(C=CC(=O)NC2CCC(CN3CCC(c4c[nH]c5ccccc45)CC3)CC2)cc(OC)c1 (stereo not drawn) [TCMDC-139947] | 16.96% |
| CC(C)CNCc1ccc(-c2cccc(CNc3ccc4ncccc4c3)c2)cc1 [TCMDC-140719] | 58.47% |
| CNC(=O)C(C)N(c1ccc(Cl)cc1)c1nc(C(C)(C)C)cs1 (stereo not drawn) [TCMDC-125380] | 52.18% |
| CCNC(=O)c1ccc2c(c1)c(C)c(C)n2Cc1ccc(F)cc1 [TCMDC-124754] | 32.09% |
| COc1cc(NC(=O)c2sc(-c3ccc(Cl)cc3)cc2NC(=O)c2cccnc2)ccc1OCCN1CCCC1 [TCMDC-135397] | 125.5% |
| OC(CNCc1ccccc1OCc1ccccc1)c1cccc(Br)c1 (centres unmarked) [TCMDC-140734] | 51.74% |
| CN1CCN(CCCN(Cc2csc(-c3ccc(CNCc4ccccc4)cc3)n2)S(=O)(=O)c2ccc(F)cc2)CC1 [TCMDC-141601] | 76.11% |
| O=C(Nc1cccc(-c2ccc(-c3nc4ccc(C(F)(F)F)cc4[nH]3)cc2)c1)c1cnc[nH]1 [TCMDC-136938] | -50.65% |
| Fc1ccc2nc(Nc3nc(-c4ccccn4)cs3)sc2c1 [TCMDC-125540] | 71.85% |
| CC1CN(c2cc(=O)n(Cc3ccc(NC(=O)Nc4ccc(-c5ccccc5)cc4)cc3)cn2)CC(C)N1 (stereo not drawn) [TCMDC-133372] | 24.66% |
| O=C(/C=C/c1ccc(Cl)c(Cl)c1)NCCCCCN1CCC(NC(=O)Nc2ccc(C(F)(F)F)cc2)CC1 [TCMDC-135723] | -19.76% |
| CC(O)C1CCCCN1C(=O)c1cccc(-c2cccc(-c3nc4cc(C(F)(F)F)ccc4[nH]3)c2)c1 (centres unmarked) [TCMDC-132335] | 13.24% |

| SMILES | % Inhibition |
| --- | --- |
| CO/C(=C\C=C\c1cc2cc(Cl)c(Cl)cc2[nH]1)C(=O)NCCCN1CCN(c2cccc(Cl)c2)CC1 [TCMDC-139141] | 15.28% |
| C[C@H](N[C@H]1CCCc2c1[nH]c1ccc(Br)cc21)c1ccccc1 [TCMDC-138915] | -58.95% |
| CCN(CC)CCCC(C)Nc1ccnc2cc(Cl)ccc12 (centres unmarked) [TCMDC-123988] | 8.457% |
| Cc1ccc(S(=O)(=O)c2nc(S(=O)(=O)c3ccccc3)sc2NCC2CCCO2)cc1 (centres unmarked) [TCMDC-124749] | 4.322% |
| CN(Cc1ccccc1)C1CCN(c2cc(NC(=O)c3cccc(F)c3)ccn2)CC1 [TCMDC-135000] | -5.844% |
| COCCNCc1cccc(-c2ccccc2CN(C(=O)Nc2ccccc2)C2CCN(Cc3ccccc3)CC2)c1 [TCMDC-140579] | 41.2% |
| CC(C)(C)OC(=O)Cn1cnc2cc(NC(=O)c3cc([N+](=O)[O-])cc([N+](=O)[O-])c3)ccc21 [TCMDC-131910] | -17.84% |
| CO/C(=C\C=C\c1cc2cc(Cl)c(Cl)cc2[nH]1)C(=O)NCCCN1CCN(c2ccncc2)CC1 [TCMDC-139184] | 16.21% |
| CCNc1cc(C(=O)N[C@@H](Cc2ccc(F)c(F)c2)[C@H](O)CNC2CCCCC2)cc(N2CCCCS2(=O)=O)c1 [TCMDC-135060] | 26.39% |
| Cc1cc(NC(=O)[C@H](CC(C)C)Nc2ccc(C#N)c3ccccc23)ccc1F [TCMDC-136623] | -63.41% |
| COc1ccc(Nc2nc(N)c3cc(OC)c(OC)cc3n2)cc1OC.Cl [TCMDC-131881] | -0.9625% |
| CNC(=O)c1ccc2nc(C3CC3)n(CC3CCN(S(=O)(=O)c4cccc(Cl)c4)CC3)c2c1 [TCMDC-136189] | 88.15% |
| CCOC(=O)c1c[nH]c2c(sc3cc(OC)ccc32)c1=O [TCMDC-137190] | 2.888% |
| CCCCNC[C@@H](O)[C@H](Cc1ccccc1)NC(=O)c1cc(NCC)cc(N2CCCCS2(=O)=O)c1 [TCMDC-135177] | 4.465% |
| Cc1cc(N2CCOCC2)nc(Nc2ccc(NC(=O)c3cccc4ccccc34)cc2)n1 [TCMDC-124962] | 3.103% |
| Cc1nc(NCCc2cnc[nH]2)cc(NCc2ccccc2)n1 [TCMDC-135164] | -1.635% |
| CC(C)c1ccc(NC(=O)c2ccc(CN3CCCN(Cc4cccc(Cl)c4)CC3)cc2)cc1 [TCMDC-136418] | 3.705% |
| O=c1cc(NCCCNC2CCc3c(Cl)cc(Cl)cc32)[nH]c2ccccc12 (stereo not drawn) [TCMDC-139485] | 17.36% |
| CCCC(=O)NC(c1cccs1)c1cc(Cl)c2cccnc2c1O (centres unmarked) [TCMDC-123634] | 68.96% |
| O=C(Nc1ccc([N+](=O)[O-])cc1)Nc1nc2ccc(Cl)cc2s1 [TCMDC-123703] | 38.6% |
| O=C(/C=C/c1ccc(Cl)c(Cl)c1)NCC[C@@H]1C[C@H]1CCN1CCC(c2c[nH]c3ccccc23)CC1 [TCMDC-139466] | 86.41% |
| CCC1N=C(N)N=C(N)N1OCCCOc1c(Cl)cc(Cl)cc1Cl (centres unmarked) [TCMDC-131697] | 23.8% |

| SMILES | % Inhibition |
| --- | --- |
| CC(C)c1ccc(NC(=O)Nc2ccc(CCNCCCc3ccccc3)cc2)cc1 [TCMDC-140707] | 4.807% |
| Cc1cccc2[nH]c(-c3cccc(-c4ccc(NC(=O)Cc5ccccn5)cc4)c3)nc12 [TCMDC-132178] | -17.95% |
| CCN(CC)CCN(Cc1ccc(-c2ccc(C(F)(F)F)cc2)cc1)C(=O)Cn1c(CCc2cccc(F)c2F)nc(=O)c2ccc(F)cc21 [TCMDC-141095] | 68.69% |
| C[C@@H](Oc1cc(-n2cnc3cc(SCCN4CCN(C)CC4)ccc32)sc1C(N)=O)c1ccccc1Cl [TCMDC-135452] | 29.32% |
| O=C1COC(c2ccccc2)(c2ccccc2)CN1CC1CCN(Cc2ccc(O)cc2Cl)C1 (stereo not drawn) [TCMDC-136338] | 44.26% |
| Cc1cc(NCC(c2ccccc2)c2ccccc2)nc(NCc2ccc(C(F)(F)F)cc2)n1 [TCMDC-138302] | 69.12% |
| CCCCCCCC1CC(CC(=O)Nc2ccnc3ccc(OC)cc23)CN1C(=O)OC(C)(C)C (centres unmarked) [TCMDC-139304] | 29.24% |
| COc1ccc(CNC2Cc3ccccc3C2)cc1-c1ccc(S(=O)(=O)NCCN2CCCC2)c(F)c1 [TCMDC-132266] | 84.74% |
| Cc1cc(NCCC(=O)Nc2ccccc2)nc(NCC2CCCCC2)n1 [TCMDC-134926] | -30.27% |
| Cc1ccc(C(C(=O)Nc2ccc(N3CCNCC3)c(Cl)c2)c2ccccc2)cc1 (stereo not drawn) [TCMDC-134292] | 32.74% |
| Cc1cc(Cl)c(S(=O)(=O)N2CCc3ccccc32)cc1OCC(=O)NC1CCCCC1 [TCMDC-124369] | -19.22% |
| CC(C)CNCc1cccc(-c2cccc(CN(CCCN3CCN(C)CC3)C(=O)NC3CCCCC3)c2)c1 [TCMDC-140633] | 106.9% |
| O=C(N[C@@H](Cc1ccccc1)[C@H](O)CNC1CCCc2ccccc21)c1cc(C2CCCC2)cc(N2CCCC2=O)c1 (some centres unmarked) [TCMDC-134656] | -0.2102% |
| CC(CN1CCN(C)CC1)C(=O)Nc1ccc(-c2ccc(-c3nc4ccc(F)cc4[nH]3)cc2)cc1 (centres unmarked) [TCMDC-136777] | 4.283% |
| CCOC(=O)c1ccc(N2CCCCC2)c(NC(=O)C(Cl)(Cl)Cl)c1 [TCMDC-125786] | -22.75% |
| COc1cccc(-c2cc3c(NCc4ccncc4)nccc3s2)c1 [TCMDC-135200] | -6.172% |
| O=C(/C=C/c1ccc(Cl)c(Cl)c1)NCCCCCN1CCC(NC(=O)NC2CCCCCC2)CC1 [TCMDC-135698] | -24.64% |
| Cc1ccc2c(c1)c(-c1ccccc1)c(-c1ccccc1)n2CC(O)CN1CCN(CC=Cc2ccccc2)CC1 (centres unmarked) [TCMDC-123998] | 27.39% |
| Fc1ccc(CNc2ncc(-c3ccsc3)c(-c3nccs3)n2)cc1 [TCMDC-125372] | 57.46% |
| CCCCSc1c(CNCCCCCCNCc2ccc3ccccc3c2SCCCC)ccc2ccccc12 [TCMDC-137825] | 112.9% |
| O=C(Nc1ccc(Cl)cc1Cl)N[C@H]1CCN(CCCCCNC(=O)C2CC2c2ccc(Cl)c(Cl)c2)C1 (stereo partly drawn) [TCMDC-136268] | -5.844% |
